Pf growth 96h: inhibits malaria parasite growth, 96 h; 320,000 tested, 6.9% active; AID 504834; Potency, µM (titrated, usually from 28.7 µM), inactives show at the top dose activity change, negative = inhibition, actives largely listed as inhibitors; P. falciparum luciferase reporter growth, 96 h; note: potency is the fitted concentration of half-maximal effect; % is set by controls: 0 for no effect and ±100 for the full control effect
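Erythrocytes infected with luciferase-expressing P. falciparum were dispensed at 2% hematocrit and 0.05% parasitemia (final), then incubated with compounds 96 hours at 37 C in 5% CO2. Luminescence after detection reagent addition reported growth.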
Pf growth 48h: P. falciparum growth inhibition at 48 hours (one generation); P. falciparum luciferase growth in erythrocytes, 48 h; AID 504832; 310,000 tested, 5.9% active; Potency, µM (titrated, usually from 28.7 µM), for the others: top-dose activity change, negative = inhibition, hits mostly inhibitors; note: potency is the fitted concentration of half-maximal effect; % is set by controls: 0 for no effect and ±100 for the full control effect
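Luciferase-expressing parasites in RBCs, 2% Hct / 0.1% parasitemia final; RPMI 1640 + 0.5% Albumax; 37 C, 5% CO2, one generation; luminescence read-out, lower signal = inhibition.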
Shiga toxin inh: inhibitors of Shiga toxin in Vero cells; inhibition, % at 38.7 µM; 290,000 tested, 9.2% active; Vero cells, Shiga toxin protein synthesis inhibition reporter; AID 2315; in the data active = inhibition mostly above about 28%, no sharp cut-off; inactive = mostly below about 43%; note: 0% is about no effect
CHX counter: counter-screen for Shiga toxin inhibitors: cycloheximide protein synthesis inhibition. cell reporter, cycloheximide protein synthesis inhibition counterscreen. AID 2314. 300,000 tested, 12% active. max response, %; in the data active = max response mostly above about 13%, no sharp cut-off; inactive = mostly below about 14%; note: read at 38.3 µM for the half of the compounds with a filed dose; 0% is about no effect
SARS PLpro yeast: SARS-CoV PLP inhibition in yeast. S. cerevisiae expressing SARS-CoV PLpro, growth rescue. Potency, µM (highest dose often 32.9 µM), without a hit: at the top dose activity, positive = growth rescue, most hits filed as activators. 330,000 tested, 0.19% active; calls by dose curve; note: potency is the fitted concentration of half-maximal effect; 0% is about no effect; nearly all actives have a fitted effect of over 55% in size
AMA1-RON2 inh: disrupts binding of P. falciparum AMA1 to RON2; AlphaScreen AMA1-biotinylated RON2 peptide binding; Potency, µM (top dose mostly 58.2 µM), without a hit: at the top dose activity change, negative = inhibition, usual class: inhibitors; 360,000 tested, 0.2% active; AID 720542;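 note: potency is the fitted concentration of half-maximal effect; 0% = vehicle wells and -100% = peptide control; nearly all actives have a fitted effect of over 45% in size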
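AMA1 (3D7) with his tag at 25 nM final met compounds first, then biotinylated RON2 peptide at 25 nM; detection used donor plus acceptor beads, 10 µg/mL apiece, read by AlphaScreen after 30 min at room temperature.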
* marks the source's active call; other numbers are inactive results; i = inactive; ? = inconclusive; / = no result given; [ ] = remark or other dose. Compounds with a hit are over-represented: about 19% of the library has one in this group of screens. Unless noted, calls come from the whole dose curve; as a rule, active = well fitted curve in the direction sought with a large enough effect; inconclusive = small, poorly fitted or top-dose-only effect, or another doubt; inactive = no such curve, though single readings can be large; an effect the other way counts as inactive or inconclusive.

SMILES | Pf growth 96h | Pf growth 48h | Shiga toxin inh | CHX counter | SARS PLpro yeast | AMA1-RON2 inh
CC(NCC(O)COc1ccc2ccccc2c1)c1ccccc1 (stereo not drawn) | 9.3µM* | 9.3µM* | -6 | -1 | 0% | -29%
O=C1CS/C(=C/C(=O)c2cccc(Cl)c2)N1 | 20% | 44% | 56 | 27* | -4% | 0%
CN1CCN(C(=O)C2=C[C@H](c3ccccc3)C[C@H](OCc3ccc(CO)cc3)O2)CC1 | 7% | ? | 1 | 7.5* | 1% | 1%
CCCCc1ccc(S(=O)(=O)NC(=O)C2(C)CCN2C(=O)CCc2cccs2)cc1 (stereo not drawn) | / | / | / | / | / | -5%
COc1cccc(C2NC(=O)c3ccccc3O2)c1OC (stereo not drawn) | 29% | 16% | -8 | -6 | 2% | -3%
C/C(CC(=O)Nc1ccc2c(c1)OCCO2)=N\NC(=O)C(=O)Nc1ccccc1C | 37% | 18% | 28 | 13 | -1% | 23%
Cc1cc(Nc2ccc(F)cc2)nc(N)n1 | 9.3µM* | ? | 22 | 13 | -4% | 0%
Cc1ccccc1OCC(=O)NCC(=O)N/N=C/c1ccc(Br)o1 | -26% | 0% | -7 | -4 | -10% | -28%
Cc1cc(C(=O)Nc2ccc(F)cc2C)n(-c2ccccc2)n1 | 1% | -9% | 38 | -2 | 1% | -1%
O=C(CNc1cccc([N+](=O)[O-])c1)N/N=C/c1ccc([N+](=O)[O-])o1 | -14% | ? | -7 | -1 | -1% | 22%
CC(CC(=O)NC1CCCCC1)S(=O)(=O)c1ccc2c(c1)NC(=O)CO2 (stereo not drawn) | 13µM* | 8% | -9 | 9 | 5% | 12%
Cc1cc([N+](=O)[O-])nn1CCCC(=O)Nc1cc(Cl)ccc1Cl | 8% | -11% | -2 | 7 | -3% | 2%
NC(=O)Cn1ccc(O)c(Cc2ccc(Cl)cc2Cl)c1=O | 0% | 23% | -8 | -2 | -3% | -4%
Cc1cc(C)cc(NCCC#N)c1 | 61% | 38% | 33 | -2 | 0% | 8%
COc1ccccc1-c1cnc(C(O)c2cccc(F)c2)[nH]1 (stereo not drawn) | / | / | / | / | / | -10%
COCCCNC(=O)COC(=O)c1ccc(-c2nc3ccccc3s2)s1 | 227% | i | 76* | 47* | 0% | 2%
COc1ccc(C(=O)n2nc(C)cc2Nc2ccccc2)cc1 | / | 70% | 72 | 43* | -28% | -2%
COc1ccc(OC)c(NC(=O)COc2coc(CN3CCc4ccccc43)cc2=O)c1 | ? | 10µM* | / | / | -3% | -29%
COc1ccccc1C#Cc1cnc2c(c1)C(=O)N([C@H](C)CO)C[C@@H](C)[C@@H](CN(C)C(=O)c1ccc3c(c1)OCO3)O2 | / | / | / | / | / | 3%
Cc1ccc2c(Cl)c(C(=O)NCC3CCCO3)sc2c1 (stereo not drawn) | 93% | 314% | 77* | 55* | -4% | 23%
Cc1cc(OCC(O)CNC(C)c2ccccc2)ccc1C(C)C (stereo not drawn) | ? | ? | -41 | -11 | -3% | -10%
O=C(COc1ccc(S(=O)(=O)N2CCOCC2)cc1)Nc1ccc(Cl)c(C(F)(F)F)c1 | -4% | 9.3µM* | -1 | -4 | 0% | 5%
CCOC(=O)N/N=C/c1cccc(Cl)c1Cl | 9% | 39% | 79* | 40* | 4% | 22%
CCN1CCN(CC(O)COc2ccc3c(c2)CCC3)CC1 (stereo not drawn) | 99% | -2% | -5 | -5 | 1% | -7%
CCCc1cc(C(=O)N2CCCC(Cc3cccc(Cl)c3)(C(=O)OCC)C2)n(C)n1 (stereo not drawn) | ? | ? | 65* | 18 | -7% | -11%
SMILES | Pf growth 96h | Pf growth 48h | Shiga toxin inh | CHX counter | SARS PLpro yeast | AMA1-RON2 inh
O=C(c1ccc(Cl)c(S(=O)(=O)N2CCCCCC2)c1)N1CCN(c2ccccc2O)CC1 | ? | ? | 17 | -3 | -2% | -2%
N#CC(C#N)=Cc1cn(-c2ncc(C(F)(F)F)cc2Cl)c2ccccc12 | 2% | -25% | 14 | 5 | -5% | -9%
CC1=C(C(=O)N(C)C)CC(CC(=O)NCc2cccc3ccccc23)C(=O)N1CCCN1CCCC1=O (stereo not drawn) | / | / | / | / | / | 7%
Cc1cc(=O)oc2c(C(=O)/C=C/c3ccccc3)c(O)ccc12 | / | 5.9µM* | -4 | -4 | -5% | 2%
COc1ccc(NC(=O)Nc2ccc(F)cc2)c(C)c1 | 21% | 0% | 50 | 19 | 0% | -2%
Cc1nnc(N2C(=O)C(O)=C(C(=O)c3ccco3)C2c2ccc(C(C)C)cc2)s1 (stereo not drawn) | ? | 27% | 64* | 40* | 22% | 10%
CCOC(=O)/C=C/c1cnn(-c2ccccc2)c1 | 231% | 294% | 169* | 89* | ? | 16%
COc1ccc(NC(=O)C(c2ccncc2)n2c(=O)c(-c3ccco3)nc3ccccc32)cc1 (stereo not drawn) | / | / | / | / | / | -11%
O=S(=O)(c1ccc2ccccc2c1)N1CCN(C(=S)Nc2ccc(F)c(Cl)c2)CC1 | 0.33µM* | 1µM* | 14 | -2 | 7% | -15%
CCOC(=O)Cn1c(=O)oc2cc(S(=O)(=O)N(C)c3ccc(OC)cc3)ccc21 | 12% | 3% | 39 | 1 | 0% | 3%
COc1cc2ccc(=O)oc2cc1O | 4% | 15% | / | / | 5% | 5%
COc1ccc(-c2cc(C(F)(F)F)nc(SCC(=O)NCCCN3CCOCC3)n2)cc1 | ? | 12% | -6 | -2 | 0% | 15%
Cc1ccc2nc(-c3ccc(N4C(=NC(=O)CCC(=O)O)SC5CS(=O)(=O)CC54)cc3)sc2c1 (stereo not drawn) | 159% | 126% | 124* | 37* | 0% | 9%
CCOc1ccc(N(CC(=O)Nc2ccc(OC)cc2)S(=O)(=O)c2c(C)noc2C)cc1 | 6.6µM* | / | 3 | -4 | 3% | 1%
O=C(O)CSc1nnc(-c2ccncc2)n1Cc1ccccc1 | 12% | / | 38 | -7 | -1% | 9%
CC1(C)Cc2c(c(N3CCCC3)nc3sc4c(N5CCN(CCO)CC5)ncnc4c23)CO1 | 10% | 8.3µM* | -10 | -6 | 1% | -11%
CCOC(=O)c1sc(NC(=O)c2ccc(Cl)s2)cc1C | ? | ? | 56* | 39* | 0% | 14%
Cc1cccc(NC(=O)c2c(O)c3ccccc3n(C)c2=O)c1 | -11% | 125% | / | 25* | -1% | 94%
COc1ccc(S(=O)(=O)N2CCCCCC2)cc1C(=O)N(C)CCOc1ccc(Cl)cc1 | ? | 13µM* | / | / | 0% | -2%
S=c1[nH]nc(CSc2nc3ccccc3s2)o1 | / | 27% | -3 | 3 | -4% | 19%
CCN(CC)S(=O)(=O)c1ccc(C)c(NS(=O)(=O)c2cc(/C=C/C(=O)O)cc(OC)c2OC)c1 | ? | 4% | 23 | 1 | 4% | 2%
CSc1nsc(SCC(=O)NCc2ccc(C)cc2)n1 | -19% | 4% | -5 | -3 | -2% | 7%

Screening results (PubChem)
